The record followed here is PubChem BioAssay (NCI).

The panel holds about 83,000 compounds, 20% with a hit somewhere; the sample as a whole holds those more often.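 Single-concentration screen, 48 h exposure, 96-well plates. Endpoint: percent growth. Below 10 = active.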 The source made the active and inactive calls.

This experiment has as its system KM12 colon. The experiment is described as follows: NCI-60 one-dose screen, 48 h (100 = growth as untreated, 0 = no growth, -100 = all killed). Particulars: 10 µM. On the procedure:
Growth inhibition of the KM12 human tumor cell line is measured as a screen for anti-cancer activity. Cells are grown in 96 well plates and exposed to the test compound for 48 hours. Compounds are tested at a single concentration, which is 10^-5 M for most compounds. The reported endpoint is percent growth (GI% or GIPRCNT), where numbers from 0 - 100% represent growth inhibition, and numbers from -100% - 0 represent cell death. For example, a value of 40 represents 60% growth inhibition. A value of 0 means no net growth occurred over the course of the experiment. A value of -40 indicates 40% of cells at the beginning of the experiment died by the end of the experiment. A value of -100 means all cells are dead at the end of the experiment.
NCI-60 Human Tumor Cell Lines Screen was performed using the standard one-dose NCI protocol, which is described in more detail at https://dtp.cancer.gov/discovery_development/nci-60/default.htm.
Compounds with GIPRCNT values below 10 were considered active. Activity score was based on GIPRCNT using the following formula: […]
Score is 0 for GIPRCNT values of 100 or above, 50 for GIPRCNT values of 0, and 100 for GIPRCNT values of -100.
Regarding `CC[C@]12C=CCN3CC[C@@]4(c5ccc(OC)cc5N(C)[C@H]4[C@@](O)(C(=O)OC)[C@@H]1OC(=O)CCC[P+](c1ccc(F)cc1)(c1ccc(F)cc1)c1ccc(F)cc1)[C@@H]32`, the growth was 21.3% (inactive).
For `O=C(/C=C/c1cccc(Br)c1)c1nc2ccccc2n1Cc1ccc(Br)cc1` the value was 6.51% (active).
For `CC12OOC(C)(OO1)C2CCC(=O)OCCNc1ccnc2cc(Cl)ccc12` (stereo not given) the value was 60.6% (inactive); for `CCOP(=O)(CC(F)(F)C(F)(F)F)OCC`, 89.3% (inactive); for `CCOC(=O)C1=C(Nc2ccccc2)C(=O)OC12C(=O)Nc1ccccc12` (stereo not given), 105% (inactive).
With `CC(C)C[C@H](NC(=O)CNC(=O)C[C@H]1O[C@@H]2OC3(C)CC[C@H]4[C@H](C)CC[C@@H]([C@H]1C)[C@@]24OO3)B(O)O` the figure was -15.4% (active); with `COc1cc(OC)c(S(=O)(=O)N(CCCl)CCCl)cc1C(=O)/C=C/c1ccc(C)cc1`, 81.1% (inactive); with `COC(=O)CCn1c(-c2ccc(-n3cc(-c4ccc(O[C@H]5O[C@@H]6OC7(C)CC[C@H]8[C@H](C)CC[C@@H]([C@H]5C)[C@@]68OO7)cc4)nn3)cc2)nc2ccccc21`, 18% (inactive).
In the case of `CC[C@]12C=CCN3CC[C@@]4(c5ccc(OC)cc5N(C)[C@H]4[C@@](O)(C(=O)OC)[C@@H]1OC(=O)CCCC[P+](c1ccc(C)cc1)(c1ccc(C)cc1)c1ccc(C)cc1)[C@@H]32`, the growth was -73.6% (active).
Consider `C[C@H]1[C@@H](Oc2ccc(-c3cn(-c4ccnc5cc(Cl)ccc45)nn3)cc2)O[C@@H]2OC3(C)CC[C@H]4[C@H](C)CC[C@@H]1[C@@]24OO3`, for which the growth is 25.6% (inactive).
As for `CC1=C(COCCOC(=O)c2ccc(S(=O)(=O)F)cc2)C2=C(C)C3(CC3)[C@@](C)(O)C(=O)C2=C1`, the growth was 29.6% (inactive).
With `COc1cc(OC)c(/C=C/C(=O)c2nc3ccccc3n2Cc2ccc(F)cc2)c(OC)c1`, the growth is 91.4% (inactive).
Regarding `CC[C@]12C=CCN3CC[C@@]4(c5ccc(OC)cc5N(C)[C@H]4[C@@](O)(C(=O)OC)[C@@H]1OC(=O)CCCC[P+](C1CCCCC1)(C1CCCCC1)C1CCCCC1)[C@@H]32`, the growth is -71.1% (active).
Turning to `C[C@H]1[C@H](OC(=O)CCC(=O)N(CCCc2cn(-c3ccc([N+](=O)[O-])cc3)nn2)CCNc2ccnc3cc(Cl)ccc23)O[C@@H]2OC3(C)CC[C@H]4[C@H](C)CC[C@@H]1[C@@]24OO3`, the growth was 33.6% (inactive).
`O=C(/C=C/c1ccc(Cl)cc1)c1nc2ccccc2n1Cc1ccc(Br)cc1`: the growth is 67.6% (inactive).
As to `COc1cc2cc(C(=O)N3C[C@@H](CCl)c4c3cc(OC(=O)N3CCN(C)[C@@H]5CSSC[C@@H]53)c3ccccc43)[nH]c2c(OC)c1OC`, the growth is 0.977% (active).
As for `Cc1ccc2[nH]c(=S)n(-c3ccc(F)cc3)c(=O)c2c1`, the growth is 103% (inactive).
For the compound `C[C@H]1[C@@H](CC(=O)N[C@@H](Cc2coc3ccccc23)B(O)O)O[C@@H]2OC3(C)CC[C@H]4[C@H](C)CC[C@@H]1[C@@]24OO3`, the growth was -20.4% (active).
For `CC[C@]12C=CCN3CC[C@@]4(c5ccc(OC)cc5N(C)[C@H]4[C@@](O)(C(=O)OC)[C@@H]1OC(=O)CCCC[P+](c1ccc(OC)cc1)(c1ccc(OC)cc1)c1ccc(OC)cc1)[C@@H]32` the value was -68.8% (active).
For `O=C([Se]C1C=CCCC1)c1ccc(C(=O)[Se]C2C=CCCC2)s1` (stereo not given) the value was -64.9% (active); for `O=C(NC([Se])=NC1CCCCC1)c1ccccc1`, 35.5% (inactive).
`CC12OOC(C)(OO1)C2CCC(=O)NCCCNc1ccnc2cc(Cl)ccc12` (stereo not given): the growth was 86.4% (inactive).
Take `COCCOCCOCCOc1ccc(-n2cc(CCCN(CCNc3ccnc4cc(Cl)ccc34)C(=O)CCC(=O)O[C@@H]3O[C@@H]4OC5(C)CC[C@H]6[C@H](C)CC[C@@H]([C@H]3C)[C@@]46OO5)nn2)cc1`: the growth is 28.6% (inactive).
With `CC1=C2C(=C[C@@](C)(COP(=O)(Oc3ccccc3)Oc3ccccc3)[C@@H]2O)C(=O)[C@@](C)(O)C12CC2` the figure was -29.3% (active); with `N#C[Se]CC(=O)Nc1cccc(C(F)(F)F)c1`, 41.5% (inactive).
For `CC1=C(C=O)C2=C(C)C3(CC3)[C@@](C)(O)C(=O)C2=C1` the value was 16.3% (inactive); for `O=C(/C=C/c1ccc(Cl)cc1Cl)c1nc2ccccc2n1Cc1ccc(F)cc1`, 53% (inactive).
`COC(=O)c1ccc(-n2cc(CCCN(CCNc3ccnc4cc(Cl)ccc34)C(=O)CCC(=O)O[C@@H]3O[C@@H]4OC5(C)CC[C@H]6[C@H](C)CC[C@@H]([C@H]3C)[C@@]46OO5)nn2)cc1`: the growth was 32.6% (inactive).
With `C#CCCCN(CCNc1ccnc2cc(Cl)ccc12)C(=O)CCC(=O)O[C@@H]1O[C@@H]2OC3(C)CC[C@H]4[C@H](C)CC[C@@H]([C@H]1C)[C@@]24OO3` the figure was 27.7% (inactive); with `COc1cc2cc(C(=O)N3C[C@@H](CCl)c4c3cc(OC(=O)N3CCN(C)[C@@H]5CSSC[C@H]53)c3ccccc43)[nH]c2c(OC)c1OC`, -9.39% (active); with `CC[C@]12C=CCN3CC[C@@]4(c5ccc(OC)cc5N(C)[C@H]4[C@@](O)(C(=O)OC)[C@@H]1OC(=O)CCC[P+](C1CCCCC1)(C1CCCCC1)C1CCCCC1)[C@@H]32`, -63.4% (active).
With `CCC[Se]C(=O)c1ccc(C(=O)[Se]CCC)s1` the figure was 5.4% (active); with `O=C(/C=C/c1ccco1)c1nc2ccccc2n1Cc1ccc(Br)cc1`, 20.7% (inactive).
For the compound `O=C(/C=C/c1ccccc1)c1nc2ccccc2n1Cc1ccc(F)cc1`, the growth is -41.3% (active).
In the case of `CC1=C(CCC=O)C2=C(C)C3(CC3)[C@@](C)(O)C(=O)C2=C1`, the growth was -72.9% (active).
Regarding `CC(=O)Oc1ccccc1C(=O)[Se]C(=NC(C)C)NC(C)C`, the growth was -89.6% (active).
For `C[C@H]1[C@H](OC(=O)CCC(=O)Nc2cnccn2)O[C@@H]2OC3(C)CC[C@H]4[C@H](C)CC[C@@H]1[C@@]24OO3` the value was 22.3% (inactive).
Consider `O=C(/C=C/c1ccccc1Cl)c1nc2ccccc2n1Cc1ccc(F)cc1`, for which the growth is -60.5% (active).
As to `COCCOCCOCCOc1ccc(-n2cc(-c3ccc(O[C@H]4O[C@@H]5OC6(C)CC[C@H]7[C@H](C)CC[C@@H]([C@H]4C)[C@@]57OO6)cc3)nn2)cc1`, the growth was 31.6% (inactive).
In the case of `C[C@H]1[C@H](OC(=O)CCC(=O)N(CCCc2cn(-c3ccc(CN4CCOCC4)cc3)nn2)CCNc2ccnc3cc(Cl)ccc23)O[C@@H]2OC3(C)CC[C@H]4[C@H](C)CC[C@@H]1[C@@]24OO3`, the growth is 24.7% (inactive).
